What all share (experiment): NCI-60 one-dose screen, 48 h (100 = growth as untreated, 0 = no growth, -100 = all killed)
One assay relates to HCT-15 colon. The settings on record: 10 µM unless noted.
For another assay, the system named is HT29 colon. The settings on record: 10 µM unless noted.
The next assay concerns SNB-75 CNS. The settings on record: 10 µM unless noted.
The next assay deals with SNB-19 CNS. To be noted: 10 µM unless noted.
Another assay has as its system U251 CNS. To be noted: 10 µM unless noted.
The next assay concerns PC-3 prostate. To be noted: 10 µM unless noted.
In a further assay the test system is SK-MEL-5 melanoma. The settings on record: 10 µM unless noted.
The next assay relates to UACC-62 melanoma. The settings on record: 10 µM unless noted.
A further assay deals with LOX IMVI melanoma. The settings on record: 10 µM unless noted.
In another assay the test system is SK-MEL-28 melanoma. The settings on record: 10 µM unless noted.
A further assay deals with EKVX NSCLC. To be noted: 10 µM unless noted.
A further assay has as its system SN12C renal. The settings on record: 10 µM unless noted.
In another assay the test system is UO-31 renal. The settings on record: 10 µM unless noted.
The next assay relates to TK-10 renal. To be noted: 10 µM unless noted.
A further assay deals with ACHN renal. To be noted: 10 µM unless noted.
A further assay deals with CAKI-1 renal. To be noted: 10 µM.
For a further assay, the system named is A498 renal. The settings on record: 10 µM unless noted.
For a further assay, the system named is CCRF-CEM leukemia. To be noted: 10 µM unless noted.
A further assay has as its system MOLT-4 leukemia. The settings on record: 10 µM unless noted.

SMILES strings stand for the structures. The panel holds about 83,000 compounds, 20% with a hit somewhere; the sample as a whole holds those more often.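 96-well plates, one dose, 48 hours. Percent growth reported; active if below 10.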 Values without a mark were called inactive. The source made the active and inactive calls.

From PubChem BioAssay (NCI) come the findings set out here.

As to `CS(=O)c1nccc(-c2c(-c3ccc(F)c(OCCc4ccccc4)c3)nc3sccn23)n1` (stereo unspecified), the growth in the assay on HCT-15 colon was 65.4%; with HT29 colon, 59.9%; in the assay on SNB-75 CNS, 106%; in the assay with SNB-19 CNS it was 86.6%; with U251 CNS, 106%; in the assay with PC-3 prostate it was 64.6%. Besides, the growth in the assay with SK-MEL-5 melanoma was 100%; in the assay on UACC-62 melanoma it was 93.8%; in the assay on LOX IMVI melanoma it was 72.1%; in the assay with SK-MEL-28 melanoma, 87.8%; in the assay with EKVX NSCLC, 99.9%; with SN12C renal, 93.7%. The growth in the assay on UO-31 renal is 52.7%; in the assay with TK-10 renal, 105%; with ACHN renal it was 72.8%; in the assay on CAKI-1 renal, 84.8%; in the assay on A498 renal, 92.6%; in the assay on CCRF-CEM leukemia it was 49.8%.

With `CN1CCN(Cc2ccc(NC(=O)c3cncc(C#Cc4cnc5ccc(NC6CCOCC6)nn45)c3)cc2C(F)(F)F)CC1`, the growth in the assay with HCT-15 colon was -48.4% (active); in the assay on HT29 colon, 0.122% (active); in the assay with SNB-75 CNS it was -56.8% (active); in the assay with SNB-19 CNS, -7.17% (active); in the assay on U251 CNS, -96.7% (active); in the assay with PC-3 prostate it was -15.5% (active). In addition, the growth in the assay with SK-MEL-5 melanoma was -97.7% (active); in the assay on UACC-62 melanoma it was -61.8% (active); in the assay on LOX IMVI melanoma, -83.8% (active); with SK-MEL-28 melanoma, -74.6% (active); in the assay on EKVX NSCLC, -4.66% (active); with SN12C renal it was 1.01% (active). Further, the growth in the assay with UO-31 renal was -43.7% (active); in the assay on TK-10 renal, -11.7% (active); in the assay on ACHN renal, -95.5% (active); with CAKI-1 renal, -46.9% (active); with CCRF-CEM leukemia, 3.15% (active); in the assay with MOLT-4 leukemia, 5.18% (active).

Consider `COc1ccc(-c2nc3cc(Cl)c(Cl)cc3n2CC(=O)N=Nc2c(O)[nH]c3ccc(Br)cc23)cc1`, for which the growth is -44.8% (active) in the assay with HCT-15 colon; -24% (active) in the assay with HT29 colon; 47.3% in the assay with SNB-75 CNS; 22% in the assay with SNB-19 CNS; -58% (active) in the assay with U251 CNS; -47.1% (active) with PC-3 prostate. Further, the growth with SK-MEL-5 melanoma was 51.5%; with UACC-62 melanoma it was 4.88% (active); in the assay with LOX IMVI melanoma, -77.9% (active); with SK-MEL-28 melanoma, -66.9% (active); in the assay with EKVX NSCLC, 4.81% (active); with SN12C renal, -20.1% (active). Also, the growth is -34.9% (active) in the assay with UO-31 renal; 6.26% (active) in the assay on TK-10 renal; -83% (active) with ACHN renal; -76.8% (active) in the assay with CAKI-1 renal; 39% with CCRF-CEM leukemia; 36.4% in the assay on MOLT-4 leukemia.

Turning to `CCN1CCN(c2cc(C(=O)Nc3nc4ccc(Oc5ccnc(C(=O)NC)c5)cc4s3)cc(C(F)(F)F)c2)CC1`, the growth in the assay on HCT-15 colon was 26.9%; in the assay on HT29 colon, 18.5%; in the assay with SNB-75 CNS it was 88.7%; in the assay on SNB-19 CNS, 111%; with U251 CNS, 76.8%; with PC-3 prostate it was 55.6%. The growth in the assay with SK-MEL-5 melanoma is 63.6%; with UACC-62 melanoma, 90.7%; in the assay with LOX IMVI melanoma, 34.6%; with SK-MEL-28 melanoma it was 76.8%; in the assay on EKVX NSCLC it was 92.5%; with SN12C renal, 75.2%. The growth in the assay on UO-31 renal was -63.3% (active); in the assay on TK-10 renal, 100%; in the assay with ACHN renal, 66%; in the assay on CAKI-1 renal, 84.5%; in the assay on CCRF-CEM leukemia, 65%; in the assay with MOLT-4 leukemia it was 52.3%.

`COc1cc(-c2nc(SCc3ccc(C)cc3)[nH]c(=O)c2C#N)ccc1OCc1ccccc1`: the growth with HCT-15 colon is 97.9%; with HT29 colon, 109%; with SNB-75 CNS, 96.6%; in the assay on SNB-19 CNS, 97.2%; with U251 CNS, 102%; in the assay with PC-3 prostate it was 107%. Besides, the growth in the assay on SK-MEL-5 melanoma is 87.8%; with UACC-62 melanoma it was 97.8%; in the assay with LOX IMVI melanoma it was 114%; with SK-MEL-28 melanoma it was 101%; with EKVX NSCLC, 107%; in the assay with SN12C renal, 116%. The growth is 91.8% with UO-31 renal; 101% in the assay on TK-10 renal; 105% in the assay with ACHN renal; 95.2% with CAKI-1 renal; 116% with CCRF-CEM leukemia; 129% with MOLT-4 leukemia.

With `Cc1ccc(Cc2cnc(NC(=O)/C(C#N)=C/c3ccc(-c4ccc(Cl)cc4)o3)s2)cc1`, the growth with HCT-15 colon was 93.3%; in the assay on HT29 colon it was 97.1%; with SNB-75 CNS, 94.9%; in the assay on SNB-19 CNS, 106%; in the assay on U251 CNS, 102%; in the assay on PC-3 prostate, 87.6%. Further, the growth in the assay on SK-MEL-5 melanoma is 92.4%; with UACC-62 melanoma, 95.4%; with LOX IMVI melanoma it was 81.3%; in the assay on SK-MEL-28 melanoma it was 103%; in the assay on EKVX NSCLC it was 92.7%; in the assay with SN12C renal, 97.4%. The growth with UO-31 renal was 90.1%; in the assay on ACHN renal, 97.4%; in the assay on CAKI-1 renal, 83.8%; in the assay with CCRF-CEM leukemia, 98.4%; in the assay with MOLT-4 leukemia, 103%.

With `CS(=O)c1nccc(-c2c(-c3ccc(F)c(OCc4ccccc4)c3)nc3sccn23)n1` (stereo unspecified), the growth in the assay on HCT-15 colon was 74.8%; in the assay on HT29 colon, 89.5%; with SNB-75 CNS it was 95.4%; in the assay with SNB-19 CNS, 93.3%; in the assay with U251 CNS, 105%; with PC-3 prostate, 54.1%. Further, the growth with SK-MEL-5 melanoma was 100%; with UACC-62 melanoma, 93.6%; in the assay on LOX IMVI melanoma it was 81.7%; with SK-MEL-28 melanoma, 55.5%; with EKVX NSCLC it was 83%; in the assay on SN12C renal it was 97.4%. The growth with UO-31 renal is 94.9%; with TK-10 renal, 106%; in the assay with ACHN renal it was 82.6%; in the assay on CAKI-1 renal, 89.3%; in the assay on CCRF-CEM leukemia, 76.4%; with MOLT-4 leukemia, 32.2%.

As for `CCOC(=O)c1c(Nc2ccccc2)nn2c(-c3ccc(OC)c(OC)c3)ccnc12`, the growth in the assay on HCT-15 colon was 18.4%; in the assay with HT29 colon, 62.3%; in the assay on SNB-75 CNS, 68.7%; with SNB-19 CNS it was 80.1%; with U251 CNS, 60.6%; in the assay on PC-3 prostate it was 39.1%. Also, the growth in the assay on SK-MEL-5 melanoma is 32.4%; in the assay with UACC-62 melanoma, 77.1%; in the assay with LOX IMVI melanoma it was 37.6%; with SK-MEL-28 melanoma, 65.8%; with EKVX NSCLC, 77.1%; in the assay with SN12C renal it was 67.9%. Also, the growth with UO-31 renal is 42.9%; with TK-10 renal, 80.6%; in the assay on ACHN renal it was 54.8%; in the assay on CAKI-1 renal, 44.4%; in the assay with CCRF-CEM leukemia, 30.9%; in the assay with MOLT-4 leukemia, 36.5%.

Turning to `C=CCn1c(SCC(=O)c2ccc(OC)cc2)nnc1-c1ccc(OC)cc1`, the growth was 98.1% in the assay on HCT-15 colon; 108% in the assay with HT29 colon; 108% in the assay on SNB-75 CNS; 99.7% in the assay on SNB-19 CNS; 102% in the assay with U251 CNS; 99.6% in the assay with PC-3 prostate. Moreover, the growth in the assay on SK-MEL-5 melanoma was -20% (active); with UACC-62 melanoma, 95.4%; with LOX IMVI melanoma, 103%; in the assay on SK-MEL-28 melanoma it was 100%; in the assay with EKVX NSCLC, 96.4%; with SN12C renal it was 97.6%. Besides, the growth is 92.1% in the assay on UO-31 renal; 105% with TK-10 renal; 104% with ACHN renal; 88.3% in the assay with CAKI-1 renal; 107% with CCRF-CEM leukemia; 96.1% in the assay on MOLT-4 leukemia.
